Rows were chosen to be rich in hits. Some 0.78% of all compounds tested hit in one or more screens of this group.
APE1 inh – qHTS Assay for Inhibitors of the Human Apurinic/apyrimidinic Endonuclease 1 (APE1) | DNA repair nuclease/redox regulator APEX1 (Homo sapiens), P27695 | AID 2517, 2012 | recombinant APE1, TAMRA/BHQ-2 abasic DNA cleavage fluorescence | 350,000 tested, 0.35% active | Potency, µM (doses to about 65.8 µM), inactives show top-dose activity change, negative = inhibition, actives largely listed as inhibitors;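 note: plate controls were vehicle for no effect and reference inhibitor for full effect; nearly all actives have a fitted effect of over 55% in size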
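Measures dequenching upon AP-site incision of a 5'-TAMRA/3'-BHQ-2 THF-containing duplex, 50 nM; human APE1 0.75 nM after 15 min room-temperature exposure to compound; kinetic three-point read at one-minute spacing.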
BLM helicase inh – qHTS Assay for Inhibitors of Bloom's syndrome helicase (BLM); 350,000 tested, 0.2% active; AID 2528, 2010; Potency, µM (highest dose often 56.1 µM), inactives show at the highest dose activity change, negative = inhibition, hits mostly inhibitors; RecQ-like DNA helicase BLM (Homo sapiens), P54132; recombinant BLM DNA unwinding, fluorescence dequenching;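 note: plate controls were vehicle for no effect and no enzyme for full effect; nearly all actives have a fitted effect of over 35% in size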
Target sequence (P54132 whole entry, looked up): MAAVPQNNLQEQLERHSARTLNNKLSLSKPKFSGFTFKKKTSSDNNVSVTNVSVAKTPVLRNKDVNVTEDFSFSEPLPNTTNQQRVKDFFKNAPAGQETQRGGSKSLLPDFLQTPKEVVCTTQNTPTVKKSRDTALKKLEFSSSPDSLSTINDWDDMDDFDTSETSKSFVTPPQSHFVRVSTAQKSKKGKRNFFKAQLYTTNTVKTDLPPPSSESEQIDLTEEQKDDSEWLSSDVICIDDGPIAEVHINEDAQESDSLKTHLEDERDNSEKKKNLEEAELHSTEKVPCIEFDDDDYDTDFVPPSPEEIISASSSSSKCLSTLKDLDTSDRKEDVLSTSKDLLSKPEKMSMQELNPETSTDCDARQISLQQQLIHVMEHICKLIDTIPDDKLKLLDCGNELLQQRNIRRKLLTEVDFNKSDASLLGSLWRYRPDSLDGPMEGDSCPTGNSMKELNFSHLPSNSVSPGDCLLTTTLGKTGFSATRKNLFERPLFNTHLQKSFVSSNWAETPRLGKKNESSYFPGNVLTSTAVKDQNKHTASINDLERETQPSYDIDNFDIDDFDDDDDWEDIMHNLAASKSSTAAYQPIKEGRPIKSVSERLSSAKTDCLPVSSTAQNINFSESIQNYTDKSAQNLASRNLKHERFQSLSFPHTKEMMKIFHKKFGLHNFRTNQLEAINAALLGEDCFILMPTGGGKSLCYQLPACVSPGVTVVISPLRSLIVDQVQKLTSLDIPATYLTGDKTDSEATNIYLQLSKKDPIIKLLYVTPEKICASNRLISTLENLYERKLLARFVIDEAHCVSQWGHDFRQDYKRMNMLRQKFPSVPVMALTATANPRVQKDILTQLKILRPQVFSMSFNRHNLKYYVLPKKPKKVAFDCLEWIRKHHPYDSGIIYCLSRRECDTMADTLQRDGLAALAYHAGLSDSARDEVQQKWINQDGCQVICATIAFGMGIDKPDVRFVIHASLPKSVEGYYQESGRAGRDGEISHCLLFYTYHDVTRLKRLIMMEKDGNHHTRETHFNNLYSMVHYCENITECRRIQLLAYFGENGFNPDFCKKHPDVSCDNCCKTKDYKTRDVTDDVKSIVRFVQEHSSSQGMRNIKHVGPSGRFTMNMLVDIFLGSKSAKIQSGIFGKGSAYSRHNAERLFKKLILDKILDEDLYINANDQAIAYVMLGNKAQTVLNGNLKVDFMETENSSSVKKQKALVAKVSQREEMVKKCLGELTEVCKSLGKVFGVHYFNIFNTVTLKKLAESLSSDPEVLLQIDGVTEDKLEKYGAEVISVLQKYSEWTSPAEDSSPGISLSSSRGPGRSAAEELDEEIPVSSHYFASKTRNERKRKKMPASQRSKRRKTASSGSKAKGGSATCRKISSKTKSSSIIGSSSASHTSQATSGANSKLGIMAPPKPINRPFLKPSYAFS
RECQ1 inh-1 – qHTS Assay for Inhibitors of RecQ-Like Dna Helicase 1 (RECQ1). ATP-dependent DNA helicase Q1 (Homo sapiens), P46063. RECQ1 DNA unwinding, red fluorescence kinetic read. Potency, µM (top dose mostly 57.3 µM), for the others: at the highest dose activity, negative = inhibition, usual class: inhibitors. 240,000 tested, 0.54% active;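 note: plate controls were vehicle for no effect and no enzyme for full effect; nearly all actives have a fitted effect of over 30% in size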
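RECQ1T1 50 nM; forked duplex (20 bp + 30-nt ss tails) 200 nM, ATP 2 mM final; pH 8.0, 2 mM MgCl2, 2.5 ug/ml poly(dI-dC); 15 min compound preincubation; discontinuous kinetic read over 2 h at RT.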
L3MBTL1 block – qHTS Assay for the Inhibitors of L3MBTL1; Lethal(3)malignant brain tumor-like protein 1 (Homo sapiens), Q9Y468; AlphaScreen L3MBTL1–H3K9me1 peptide binding; Potency, µM (doses to about 57.1 µM), for inactives: at the highest dose activity, negative = inhibition, actives largely listed as inhibitors; 230,000 tested, 0.66% active; AID 485360, 2010; note: nearly all actives have a fitted effect of over 60% in size
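L3MBTL1 50 nM + b-AHA-H3(1-15)K9me1 75 nM, 30 min RT; compound added, 30 min RT; streptavidin donor/Ni-chelate acceptor beads 10 ug/mL each final, 30 min RT dark; AlphaScreen read.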
RECQ1 conf – Confirmation qHTS Assay for Inhibitors of RecQ-Like Dna Helicase 1 (RECQ1); shares compounds with RECQ1 inh-1; RECQ1 helicase DNA unwinding, fluorescence; Potency, µM (doses to about 229 µM), for the others: at the top dose activity change, negative = inhibition, actives largely listed as inhibitors; 610 tested, 28% active; AID 2708, 2010; note: nearly all actives have a fitted effect of over 45% in size
RECQ1 ADP FP – Counterscreen for RECQ1 Inhibitors: ADP Fluorescence Polarization Displacement Assay; AID 2711, 2010; 530 tested, 27% active; shares compounds with RECQ1 inh-1; ADP fluorescence polarization displacement counterscreen; Potency, µM (series often up to 228 µM), for the others: top-dose activity change, negative = inhibition, most hits filed as inhibitors; note: nearly all actives have a fitted effect of over 45% in size
RECQ1 inh-2 – Confirmation qHTS Assay for Inhibitors of RecQ-Like Dna Helicase 1 (RECQ1) - Round 2 Cherry Picks. shares compounds with RECQ1 inh-1. recombinant RECQ1 DNA unwinding, red fluorescence. Potency, µM (top dose mostly 119 µM), for the others: at the highest dose activity, negative = inhibition, actives largely listed as inhibitors. 1,100 tested, 15% active; note: nearly all actives have a fitted effect of over 50% in size
Numbers without * were called inactive; i = inactive; ? = inconclusive; · = no result given; [ ] = remark or other dose. Calls come from the whole dose curve; as a rule, active = well fitted curve in the direction sought with a large enough effect; inconclusive = small, poorly fitted or top-dose-only effect, or another doubt; inactive = no such curve, though single readings can be large; an effect the other way counts as inactive or inconclusive. Unless noted, % is set by controls: 0 for no effect and ±100 for the full control effect; potency is the fitted concentration of half-maximal effect.

SMILES | APE1 inh | BLM helicase inh | RECQ1 inh-1 | L3MBTL1 block | RECQ1 inh-2 | others
Cc1cc(/C=C\c2nc(O)c([N+](=O)[O-])c(=O)[nH]2)c(C)n1-c1ccccc1 | ? | -16% | 25µM* | -24% | ?
Cn1c(CNC(=O)c2ccco2)nnc1SCC(=O)N1c2ccccc2Sc2ccccc21 | -7% | -2% | 3% | · | · | RECQ1 conf=-1%;RECQ1 ADP FP=14%
O=C(O)CCCC(=O)N1CCc2cc(S(=O)(=O)N3CCc4ccccc43)ccc21 | -1% | 1% | -2% | · | · | RECQ1 conf=12%;RECQ1 ADP FP=8%
O=C1/C(=C/c2ccco2)Oc2c1ccc(O)c2CN1CCCCC1 | ? | -4% | ? | ? | -17%
Cc1nn(Cc2ccc(F)cc2)c(C)c1NC(=O)c1cc(-c2ccco2)on1 | -23% | -7% | ? | -2% | ?
Clc1ccccc1N1CCN(c2ncnc3nc[nH]c23)CC1 | -1% | -1% | 28µM* | 4% | ?
COc1ccc(S(=O)(=O)Nc2ccccc2C(=O)Nc2nc(-c3ccc(F)cc3)cs2)cc1OC | -6% | -8% | ? | 2% | ?
CCCN(CCC)CCCNC(=O)c1cc2c(=O)n(C)c3ccccc3c2s1 | · | 55% | · | · | ·
COc1ccccc1Cc1nc2ccccc2nc1SCC(=O)Nc1cc(Cl)ccc1OC | · | -5% | · | · | ·
CCOC(=O)c1c(NC(=O)/C=C/C(=O)O)sc(C)c1-c1ccc(C(C)(C)C)cc1 | 8% | -12% | ? | -7%[11.4 µM] | 50µM*
CCn1c(SCc2ccccc2F)nc(=O)c2c(C(=O)OC)cc(C3CC3)nc21 | · | -8% | · | · | ·
O=S(=O)(c1ccccc1)c1nc(NC2CC2)sc1Cl | 17% | -2% | 40µM* | ? | -5%
Cc1ccc2ncc(C(=O)Nc3ccc(F)cc3F)c(=O)n2c1 | · | -4% | · | · | ·
NC(Cc1ccccc1)C(O)c1ccco1 (configuration not stated) | -2% | 1% | i | · | ·
O=C(CNC(=O)c1ccc(S(=O)(=O)N2CCCC2)cc1)N/N=C/c1ccc(Cl)cc1Cl | -3% | 3% | -6% | -1% | · | RECQ1 conf=-7%;RECQ1 ADP FP=6%
O=C(O)CCSc1nnc(COc2cccc3ccccc23)n1-c1cccc(Cl)c1 | 3% | -1% | -5% | -1% | · | RECQ1 conf=17%;RECQ1 ADP FP=-13%
C[C@H](NC(=O)c1nc[nH]c1C(=O)N[C@@H](Cc1ccccc1)C(=O)OCc1ccccc1)c1ccccc1 | -7% | -15% | 40µM* | -12% | -24%
Cc1oc2ccc(O)c(CN3CCCC(C)C3)c2c1C(=O)Nc1ccccc1 (configuration not stated) | · | 2% | · | · | ·
CCCCn1c(NC(C)=O)c(C#N)c2nc3ccccc3nc21 | -1% | -5% | -6% | -3% | ·
COc1ccc(-c2cc3nc(-c4ccccc4)cc(N4CCCC(O)C4)n3n2)cc1 (configuration not stated) | 6% | -12% | ? | 38% | -11%
O=C(Nc1ccc(Br)cc1F)N1CCC(CN2CCCC2)CC1 | · | 0% | · | · | ·
COc1cccc(NC(=O)CC2S/C(=N\S(=O)(=O)c3ccccc3)N(c3ccccc3)C2=O)c1 (configuration not stated) | 11% | -5% | 40µM* | -7% | -9%
CC[C@H]1OC(=O)[C@H](C)[C@@H](O[C@H]2C[C@@](C)(OC)[C@@H](O)[C@H](C)O2)[C@H](C)[C@@H](O[C@@H]2O[C@H](C)C[C@H](N(C)C)[C@H]2O)[C@](C)(O)C[C@@H](C)/C(=N\OCOCCOC)[C@H](C)[C@@H](O)[C@]1(C)O | 7%[21 µM] | · | · | · | ·
Nc1c(C(=O)Nc2ccc(Br)cc2)sc2nc(-c3ccco3)ccc12 | -14% | -21% | -22% | 1% | ·
Cc1cccc2sc(N)nc12 | 1% | · | -4% | · | ·
SMILES | APE1 inh | BLM helicase inh | RECQ1 inh-1 | L3MBTL1 block | RECQ1 inh-2 | others
CCCC[C@H](NC(C)=O)C(=O)N[C@@H](CCC(=O)O)C(=O)N[C@@H](Cc1cnc[nH]1)C(=O)N[C@H](Cc1ccccc1)C(=O)N[C@@H](CCCN=C(N)N)C(=O)N[C@H](Cc1c[nH]c2ccccc12)C(=O)NCC(N)=O | -5% | 3% | 12% | · | ·
O=C(Nc1ccc(NC(=O)c2cccs2)cc1)c1ccc(Br)o1 | ? | -18% | ? | · | ?
Cc1ccc(CNC(=O)C2CCN(S(=O)(=O)c3cccs3)CC2)o1 | 17% | 0% | ? | -20% | -16%
Nc1ccc(N2CCOCC2)c2nonc12 | ? | 32µM* | ? | ? | 0%
CC(=O)c1cc2c(cc1N(C(=O)Cn1nnc3ccccc31)C(C(=O)NCCC(C)C)c1cccnc1)OCO2 (configuration not stated) | -5% | -2% | 0% | 2% | · | RECQ1 conf=-3%;RECQ1 ADP FP=5%
CC(=O)Nc1ccc(NC(=O)c2ccco2)cc1 | -1% | 2% | i | · | ·
O=C(O)c1cccc(N2C(=O)c3cccc4cccc(c34)C2=O)c1 | 25% | 0% | · | 3% | ·
O=C(CCCN1C(=O)/C(=C\c2cccs2)SC1=S)NNC(=O)c1cccnc1 | -5% | 0% | 2.8µM* | -26% | · | RECQ1 conf=?;RECQ1 ADP FP=3%[91.9 µM]
CCOC(=O)C(C)Oc1cccc2c(=O)n(CC(=O)NCc3ccc4c(c3)OCO4)ccc12 (configuration not stated) | 14% | 3% | -11% | -12% | · | RECQ1 conf=7%;RECQ1 ADP FP=?
CC[C@H](C)[C@H](NC(=O)[C@H](Cc1ccccc1)NC(=O)[C@H](C)NC(=O)[C@H](CC(=O)O)NC(=O)[C@H](CCCCN)NC(=O)[C@H](CO)NC(=O)[C@@H]1CCCN1C(=O)[C@@H]1CCC(=O)N1)C(=O)NCC(=O)N[C@@H](CC(C)C)C(=O)N[C@@H](CCSC)C(N)=O | 3% | 4% | -5% | · | ·
COc1ccccc1-c1nnc2n1N=C(c1ccc(O)c(O)c1)CS2 | ? | -15% | 32µM* | -29% | ?
CCCCN1CCC2C=CCC(C(=O)O)C2C1=O (configuration not stated) | 6% | -11% | i | · | ·
CC[n+]1c(/C=C/N(C)c2ccccc2)oc2ccc(Cl)cc21 | 0% | -2% | -2% | -15% | ·
COc1cc(O)c(C(C)=O)c(OC)c1 | -9% | 4% | i | · | ·
Cc1ccc(NC(=S)NC(=O)c2sc3ccccc3c2Cl)c(C(=O)O)c1 | -3% | -14% | 7% | -14% | · | RECQ1 conf=89µM*;RECQ1 ADP FP=?
Cc1cc(=O)[nH]c(SCC(=O)/C=C2\N(C)c3ccccc3C2(C)C)n1 | -11% | 1% | 32µM* | -2% | -50%
